Assay results reported in PubChem BioAssay AID1259240 (Keith Lab, Institute of Cancer Science, University of …, 2017).
Calls of active or inactive are those of the source. Rule as the data show it: active = fold change mostly below about -2 (no sharp cut-off); inactive = mostly above about -1.8.

Assay: modulation of TERT promoter-driven luciferase – cell-based, luciferase reporter, human, primary screen (AID 1259240)
Details: A2780 TERT promoter luciferase reporter, 16 h; at 20 µM, fold versus average of vehicle-only wells

Fold change, inactive:
CCOC(=O)CSc1n[nH]c(N)n1 -1.02
O=C(O)COc1ccc(/C=C2/NC(=O)N(c3ccccc3)C2=O)cc1 -1.53
CCOC(=O)C1CCN(c2c(NCCN(C)C)c(=O)c2=O)CC1 1.32
CCS(=O)(=O)Nc1cccc(C2=NN(S(C)(=O)=O)C(c3cccs3)C2)c1 (stereo unspecified) -1.32
CC(C)CCNS(=O)(=O)c1ccc2c(c1)n(C)c(=O)c(=O)n2C 1.28
Cc1ccc2c(c1)/C(=c1/sc3n(c1=O)CN(c1ccc(Cl)cc1)CN=3)C(=O)N2 -1.65
Cn1c(=O)c2c(SCC(=O)Nc3ccccc3F)nc(-c3cccs3)nc2n(C)c1=O 1.46
CC1(C)CC(=O)c2sc(NC(=O)c3ccccc3)nc2C1 -1.97
O=C(c1cnc2ccccc2n1)N1CCn2c(nc3ccccc32)C1 1.4
Cc1cccc(-c2c3c(=O)n(C)c(=O)n(C)c3c3c(C)nc4ccccc4n23)c1 1.21
c1ccc2nc3c(nc2c1)Nn1cnnc1S3 -1.42
CCOC(=O)c1c(C=O)c2ccccc2n1C 1.15
CCCCNC(=O)CCN1C(=O)c2ccccc2S1(=O)=O -1.02
CCOC(=O)c1cc2cc(Cl)ccc2oc1=O 1.32
O=C(Nc1ccc(S(=O)(=O)N2CCCC2)cc1)C1c2ccccc2Oc2ccccc21 -1.83

outcome, inactive:
CCOC(=O)C(Sc1nnc(-c2c[nH]c3ccccc23)n1C)C(=O)OCC
